Among all 320,000 compounds or so, about 22,000 (6.9%) were called active. About 27% were inconclusive and are not listed. This is one part of a sample in which actives are shown more often than they occur. Unmarked numbers belong to inactive results. The call rests on the fitted dose curve; in most records, active means well fitted inhibition curve with a large enough effect; inconclusive means small, poorly fitted or top-dose-only effect, or another doubt; inactive means no such curve, though single readings can be large or run the other way.
Test: Primary qHTS for delayed death inhibitors of the malarial parasite plastid, 96 hour incubation
Details: P. falciparum luciferase reporter growth; series mostly up to 28.7 µM; activity change, negative = inhibition: at the top concentration
Summary of the method: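 96 h incubation, 37 C, 5% CO2, of luciferase-reporter P. falciparum-infected RBCs (2% hematocrit, 0.05% parasitemia final) with test compounds; endpoint luminescence.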
In the case of Cc1ccc(-n2ncc3c2ncn2nc(-c4ccco4)nc32)c(C)c1, the “activity change, negative = inhibition” value is reported as 44.3%.
With CCOC(=O)c1c(NC(=O)/C=C/c2ccco2)sc(C)c1C the Potency was 2.33 µM (active).
For Cc1cc2c(cc1C)N(C(=O)CN1C(=O)c3ccccc3C1=O)C(C)(C)c1ssc(=S)c1-2, the Potency was 8.28 µM (active).
In the case of Fc1cccc(Cl)c1COc1ccc(-c2nnco2)cc1, the “activity change, negative = inhibition” value is reported as -3.53%.
For Cc1ccccc1NC(=O)CCNS(=O)(=O)c1ccc2[nH]c(=O)oc2c1, the “activity change, negative = inhibition” value was -22.6%.
In the case of CCOC(=O)c1cc2n(c1C)-c1ccccc1C2=O, the Potency is reported as 9.28 µM (active).
For O=C(c1cc(COc2ccc(F)c(F)c2)on1)N1CCOCC1, the “activity change, negative = inhibition” value was -9.89%.
In the case of Cc1cccc(NC(=O)c2cc(S(=O)(=O)N3CCC4(CC3)OCCO4)ccc2F)c1, the “activity change, negative = inhibition” value is reported as 23.8%.
For Cc1ccc(NC(=O)NC(=O)c2ccccc2)cc1F, the “activity change, negative = inhibition” value was 9.94%.
In the case of O=C(COC(=O)Cn1cnc2ccccc2c1=O)NCc1ccccc1Cl, the “activity change, negative = inhibition” value is reported as 61.1%.
For Cc1cc(C)cc(N(CCC#N)C(=O)CN2C(=O)NC3(CCCC3)C2=O)c1, the “activity change, negative = inhibition” value was 13.1%.
For COC(=O)C1CCN(C(=O)NC2CC(=O)N(c3ccc4c(c3)OCCO4)C2)CC1 (stereo unspecified), the “activity change, negative = inhibition” value was 15.2%.
For CCCN(C(=O)c1nc2nccc(C)n2n1)c1c(N)n(Cc2ccccc2)c(=O)[nH]c1=O, the “activity change, negative = inhibition” value was -13.1%.
For O=C(CN1CCCCC1)Nc1ccccc1Cl, the “activity change, negative = inhibition” value was 15.1%.
With O=C(CCCN1C(=O)/C(=C\c2ccccc2)SC1=S)Nc1ccccc1O the “activity change, negative = inhibition” value was -24.2%.
In the case of CCOc1ccc(NC(=O)CN(C)C(=O)CSc2ccccc2)cc1OCC, the “activity change, negative = inhibition” value is reported as 17.1%.
In the case of CC(=O)c1ccccc1OCc1ccc(C(=O)c2ccccc2)cc1, the “activity change, negative = inhibition” value is reported as -97.2%.
For Oc1c(C=Nc2cccc3nsnc23)ccc2ccccc12, the “activity change, negative = inhibition” value was 0%.
In the case of CC(=O)Nc1ccc(NC(=O)CSc2nnnn2C2CCCCC2)cc1, the “activity change, negative = inhibition” value is reported as 7.18%.
With Cc1cc(C)cc(N(CC(=O)NC2CCCC2)C(=O)CCC(=O)Nc2cc(C)on2)c1 the Potency was “inactive”.
In the case of COc1cccc2c1OCC1COc3c(c(=O)n(C)c(=O)n3C)C21 (stereo unspecified), the “activity change, negative = inhibition” value is reported as -2.79%.
In the case of CC(=O)N1c2ccc(S(=O)(=O)N3CCC(C(=O)NC4CCCCC4C)CC3)cc2CC1C (stereo unspecified), the “activity change, negative = inhibition” value is reported as -7.95%.
In the case of Cc1cnc(CN(C)C(=O)CC2C(=O)NCCN2Cc2cccc(F)c2F)[nH]1 (stereo unspecified), the “activity change, negative = inhibition” value is reported as 4.66%.
For O=C(Nc1ccncc1)c1ccc([N+](=O)[O-])cc1Cl, the “activity change, negative = inhibition” value was 38.2%.
For O=C(CSc1ccc(-c2ccc(F)cc2)nn1)Nc1ccc2c(c1)OCCO2, the “activity change, negative = inhibition” value was 2.54%.
With CCOC(=O)c1ccccc1NC(=O)COC(=O)C(Cc1c[nH]c2ccccc12)NC(C)=O (stereo unspecified) the “activity change, negative = inhibition” value was 6.94%.
In the case of COc1ccccc1/C=C/C(=O)NC1CC2CCC1C2 (stereo unspecified), the “activity change, negative = inhibition” value is reported as 9.8%.
With COc1ccccc1C(=O)Nc1ccnn1C1CCN(Cc2cnn(C)c2)CC1 the “activity change, negative = inhibition” value was -28.4%.
In the case of Cc1ccc(-c2ncc(Cl)cc2-c2ccc(S(C)(=O)=O)cc2)cn1, the Potency is reported as 13.5 µM (active).
In the case of CC(=O)NS(=O)(=O)c1ccc(NC(=O)/C=C/c2ccccc2Cl)cc1, the “activity change, negative = inhibition” value is reported as 2.7%.
For CCN1C(=O)[C@@H]2[C@@H](c3ccc(-c4cccc(Cl)c4)cc3)N3CCC[C@@]3(C(=O)OC)[C@@H]2C1=O, the Potency was 8.28 µM (active).
For C=CCn1c(SCC(=O)NC)nnc1C12CC3CC(CC(C3)C1)C2, the Potency was 11.7 µM (active).
With CC(C)CN(C(=O)Cn1c(=O)cnc2ccccc21)C1CCS(=O)(=O)C1 (stereo unspecified) the “activity change, negative = inhibition” value was 0.302%.
O=C(Nc1cccc(Cl)c1N1CCOCC1)c1ccc2c(c1)OCCO2 showed an activity change, negative = inhibition of 47.9% [at 5.75 µM].
For COc1ccc(NC(=O)N2CCCC(C(=O)Nc3ccccc3OC)C2)cc1 (stereo unspecified), the “activity change, negative = inhibition” value was -1.69%.
With O=C1NNC(c2ccccc2)=N/C1=C\c1ccc(Cl)cc1 the Potency was 8.28 µM (active).
With CCN(CC)S(=O)(=O)c1ccc(N2CCN(C)CC2)c(NC(=O)Nc2ccccc2F)c1 the Potency was 13.1 µM (active).
In the case of Cc1ccccc1CC1(CO)CCCN(Cc2ccc3c(c2)OCCO3)C1 (stereo unspecified), the Potency is reported as 14.7 µM (active).
With Nc1c(C(=O)NCc2ccccc2)sc2nc3c(cc12)C(=O)CCC3 the “activity change, negative = inhibition” value was 84.8%.
With Cc1cs/c(=N\N=C\c2ccc(O)cc2)n1Cc1ccco1 the “activity change, negative = inhibition” value was 11.9%.
With CN(C(=O)COC(=O)CCCc1c[nH]c2ccccc12)c1c(N)n(Cc2ccccc2)c(=O)[nH]c1=O the “activity change, negative = inhibition” value was 2.5%.
With CNS(=O)(=O)c1ccc(NC(=O)Nc2ccc3c(c2)OCO3)cc1 the “activity change, negative = inhibition” value was -11.3%.
In the case of CCCCC(=O)Nc1c2c(nn1-c1ccc([N+](=O)[O-])cc1)CS(=O)(=O)C2, the “activity change, negative = inhibition” value is reported as 14.9%.
For CC(C)(Oc1ccc(Cl)cc1)C(=O)OCC(=O)NCCc1ccc(S(N)(=O)=O)cc1, the “activity change, negative = inhibition” value was 9.46%.
For COc1cc(OC)c(-n2c(C)cc(C=O)c2C)cc1Cl, the Potency was 13.1 µM (active).
For Cc1ccccc1OCC(=O)NNC(=O)c1ccc(-n2cncn2)c([N+](=O)[O-])c1, the “activity change, negative = inhibition” value was 23.3%.
With O=C(Nc1ccccc1N1CCN(C(=O)c2ccccc2)CC1)c1ccco1 the “activity change, negative = inhibition” value was -8.23%.
In the case of CCc1nc(NCCO)c(C#N)c2c1CCCC2, the “activity change, negative = inhibition” value is reported as 8.09%.
With O=C(NCCCn1ccnc1)Nc1ccc(Cl)cc1Cl the “activity change, negative = inhibition” value was -24.9%.
With COc1ccc(CCC(C)N2CCc3ccccc3C2)cc1 (stereo unspecified) the “activity change, negative = inhibition” value was 1.99%.
For O=C(c1ccccc1)N1CCC(CC2CC(c3ccc(Cl)cc3)=NO2)(C(=O)NCC2CCCCC2)CC1 (stereo unspecified), the Potency was 1.04 µM (active).

— PubChem BioAssay AID504834 (National Center for Advancing Translational Sciences (NCATS), 2011)
On the % scale 0 is the no-effect control and ±100 the full control effect; potency means the concentration at half of the fitted maximal effect.
